Screens (PubChem BioAssay)
The list is not random: actives were taken first. Their share in the collection is about 3.3%.
SIRT5 inh – sirtuin-5 (human) deacylase inhibition; Purified SirT5, succinyl-peptide AMC, trypsin-coupled fluorescence; inhibition, % at 15 µM; 1.1% of 330,000 active; AID 652115; in the data active = inhibition above about 15%
Casp6 inh – blocks human caspase-6 cleavage activity; 0.53% of 350,000 active; P55212; purified caspase-6, Z-VEID-R110 cleavage fluorescence; inhibition, % at 12.5 µM;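 active = mean inhibition across replicates at least about 35%, with every replicate also reaching that limit, limit read from the data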
FGF22 binding – binders of recombinant human FGF22 by thermal shift. Q9HCT0. SYPRO orange fluorescence; percent of sucrose octasulfate shift, DMSO zero. activity (Tm shift, normalised), % at 9.99 µM. 1.5% of 340,000 active;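 active = mean Tm shift, scaled 0 neutral to 100 positive control, at about 1.3% or above, every replicate too, limit read from the data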
INS-1E GSIS act – GLuc luminescence reporter in INS-1E cells, primary screen for activators of glucose-dependent secretion of insulin; INS-1E GLuc reporter insulin secretion, 2-3 h; activation, % at 16.6 µM; 0.61% of 370,000 active; AID 743287;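 active = lowest replicate activation of at least 40%, so every replicate reaches that level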
ERAP1 inh – inhibitors of human ERAP1 aminopeptidase | recombinant ERAP1, Leu-AMC fluorescence, 60 min | 0.15% of 340,000 active | inhibition, % at 10.7 µM | AID 652197 | Q9NZ08;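 active = mean replicate inhibition of at least 30%, or all replicates individually reaching that 30% level; inactive = mean below 30% and not every replicate reaching it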
Of the large screens only hits and unclear results are named; the others gave an inactive call.

O=c1[nH]c(=O)c2cc([N+](=O)[O-])cc([N+](=O)[O-])c2[nH]1	FGF22 binding 43 (no result: SIRT5 inh)
COc1cccc(-c2ccc([C@H]3[C@@H](CO)N4C(=O)CN(C(=O)C5CCC5)C[C@@H]34)cc2)c1	none (no result: FGF22 binding)
COc1ccc(S(=O)(=O)Nc2ccc3c(c2)CC(=O)N([C@@H](C)CO)C[C@H](C)[C@@H](CN(C)Cc2ccc(C(F)(F)F)cc2)O3)cc1	SIRT5 inh 16
Cc1cc2nc(SCC(=O)O)nc(C)c2cc1C	none
Oc1ccc(-c2c(-c3ccsc3)sc3ccccc23)cc1	none (no result: SIRT5 inh, INS-1E GSIS act)
O=C(NCc1ccccn1)[C@@H]1[C@@H](CO)[C@@H]2Cn3c(ccc(C4=CCCC4)c3=O)[C@H]1N2Cc1cccnc1	none
CO[C@@H]1CN(C)C(=O)c2cc(NC(=O)C3CC3)ccc2OC[C@H](C)N(C(=O)c2ccccc2F)C[C@@H]1C	none
CN(Cc1c(C(=O)N/N=C/c2ccccc2O)nnn1-c1nonc1N)C1CCCCC1	INS-1E GSIS act 518.3 (no result: SIRT5 inh, FGF22 binding)
CC(C)Oc1ccc(C2C(C#N)=C(N)Oc3c2oc(CO)cc3=O)cc1 (centres undefined)	FGF22 binding 43.6
CNC(=O)CSc1nc2cccnc2n1C1CCCCC1	none
CCCCN(CCCNC(=S)NCCCc1cnc[nH]1)c1ccc(Br)cn1	INS-1E GSIS act 72
CCOc1ccc(NC(=O)NC(C)CC)cc1 (centres undefined)	FGF22 binding 43
O=C(CCS(=O)(=O)c1ccc(Br)cc1)NCc1ccc(F)cc1	Casp6 inh 70
Cc1cccc(COC[C@H](Cc2ccccc2)N2CCN(C(=O)c3cc(Cl)cc(Cl)c3)CCC2=O)c1	SIRT5 inh 41 (no result: ERAP1 inh)
C[C@H](CO)N1C[C@H](C)[C@@H](CN(C)CC2CCCCC2)OCc2cn(nn2)CCCC1=O	none
N/C(=N/O)c1ccccc1N1CCC(Cc2ccccc2)CC1	FGF22 binding 44
COC(=O)c1cccc(NC(=O)c2ccc(OC)c(Cl)c2)c1	none
CC(=O)c1ccc(NC(=O)CSc2nc3nc(C)cc(C)n3n2)cc1	none
Cc1ccc(S(=O)(=O)Nc2ccc3c(c2)C(=O)N([C@@H](C)CO)C[C@@H](C)[C@H](CN(C)S(=O)(=O)c2cccs2)OCCCC[C@H](C)O3)cc1	none
COc1ccc([Si](C)(C)[C@@H]2[C@@H](CCO)O[C@]3(C(=O)N(Cc4ccc(NC(C)=O)cc4)c4ccccc43)[C@H]2C)cc1	none (no result: INS-1E GSIS act)
Cc1ccccc1CN1[C@@H](Cc2ccccc2)COCCS1(=O)=O	none (no result: SIRT5 inh, Casp6 inh, FGF22 binding, ERAP1 inh)
COc1cc(NC(=O)c2cccnc2)c(Cl)cc1NC(=O)c1ccccc1	Casp6 inh 64
CN(C)N1C(N)=C(C#N)C(c2ccccc2)C2=C1CCCC2=O (centres undefined)	FGF22 binding 43.4
C[C@@H]1CCCCO[C@H](CN(C)S(=O)(=O)c2ccc(Cl)cc2)[C@@H](C)CN([C@@H](C)CO)C(=O)c2cc(NS(=O)(=O)c3cn(C)cn3)ccc2O1	none
CC(=O)c1cccc(NC2c3ncccc3C(=O)N2Cc2ccco2)c1 (centres undefined)	INS-1E GSIS act 50
Cc1noc(C)c1NC(=O)Nc1ccc2c(c1)C(=O)N([C@H](C)CO)C[C@@H](C)[C@@H](CN(C)Cc1ccc(C(=O)Nc3ccccc3N)cc1)O2	SIRT5 inh 19
CC(C)CC#Cc1ccc2c(c1)O[C@H](CN(C)C(=O)c1cnccn1)[C@@H](C)CN([C@@H](C)CO)S2(=O)=O	none
C[n+]1ccccc1C1CCCC/C1=N\NC(N)=S (centres undefined)	FGF22 binding 43, ERAP1 inh 43 (no result: INS-1E GSIS act)
Nc1[nH]c(C(=O)c2ccc(Br)cc2)c(-c2ccccc2Br)c1C(=O)NCCc1c[nH]c2ccccc12	FGF22 binding 44 (no result: SIRT5 inh)
O=C(Nc1ccc(F)cc1)Nc1ccccc1NS(=O)(=O)c1cccs1	FGF22 binding 49
O=c1c2ccccc2[nH]c2ccc(O)cc12	Casp6 inh 38
CCN(CC)c1nc(N)c2c(N)nc(OC)cc2c1C#N	Casp6 inh 51.2 (no result: SIRT5 inh, ERAP1 inh)
CCn1c(C)[n+](Cc2ccccc2)c2ccc(C(=O)OC)cc21	FGF22 binding 43.1
O=C(N[C@H]1CC[C@H](CCNS(=O)(=O)c2ccc(F)cc2)O[C@H]1CO)c1ccccn1	none
CCC(=O)Nc1ccc2c(c1)OC[C@H](C)N(C(=O)C1CCC1)C[C@H](C)[C@H](OC)CN(C)C2=O	none
C[C@H](CO)N1C[C@H](C)[C@@H](CN(C)S(=O)(=O)c2ccc(F)cc2)Oc2c(NC(=O)C3CC3)cccc2C1=O	none
